Our source for the growth values is PubChem BioAssay (NCI).

The panel holds about 83,000 compounds, 20% with a hit somewhere; the sample as a whole holds those more often.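 Treatment: one concentration, 48 hours, 96-well format. Scoring: percent growth, with anything below 10 considered active.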 Unmarked numbers belong to inactive results. Activity calls are given as the source filed them.

In the test the test system is SF-539 CNS. Nature of the test: NCI-60 one-dose screen, 48 h (100 = growth as untreated, 0 = no growth, -100 = all killed). The following applies: 10 µM unless noted.
With `COc1cc(C2=NN(C(C)=O)C(c3ccc(N4CCOCC4)cc3)C2)cc(OC)c1OC` (centres undefined), the growth is 102%.

Take `COc1ccc([C@H]2c3[nH]c4ccccc4c3C[C@@H]3C(=O)N(C4CCN(Cc5ccccc5)CC4)CC(=O)N23)c(OC)c1`: the growth is 81.7%.

As for `COc1ccc([C@H]2[C@H](O)C(=O)N2c2cc(OC)c(OC)c(OC)c2)cc1Cl`, the growth was -9.87% (active).

Take `COc1ccc(/C=C/C(=O)c2nnn(-c3ccc(C(=O)O)cc3)c2C)cc1OC`: the growth was 91.7%. `O=[N+]([O-])c1ccc(-c2nnc(SCc3ccc(O)c4ncccc34)n2-c2ccccc2)cc1`: the growth was 11.7%. Take `O=C(NCCCNc1cc(-c2cn(-c3ccccc3)nc2-c2cccc(O)c2)ccn1)Nc1cccc(C(F)(F)F)c1`: the growth is 27.5%. In the case of `CC(C)C(=O)Nc1ccc(-c2nc(-c3cccc(O)c3)c(-c3ccnc(Br)c3)[nH]2)cc1`, the growth was 34.5%. Consider `Cc1cc(F)cc(NS(=O)(=O)c2ccc(-c3cnc(C4CC4)o3)cc2)c1`, for which the growth was -1.6% (active). As for `CCOC(=O)c1c(NCC(=O)Nc2cccc(Cl)c2)sc2c1CCCC2`, the growth is 92.5%. With `O=S(=O)(Nc1cc(Cl)cc(Cl)c1)c1ccc(-c2cnc(C3CC3)o2)cc1`, the growth is 13.7%. `COc1cc2c3c(n(CCCNC4CCC4)c(=O)c2cc1OC)-c1cc2c(cc1C3=O)OCO2`: the growth is -83.5% (active). For `CCOC(=O)Nc1cccc(-n2cnc3cc(-c4ccc(O)cc4)ccc32)c1`, the growth is 4.17% (active). Consider `CC(=O)NC(C)(C)C(=O)N[C@@H](C)C(=O)NC(C)(C)C(=O)N[C@@H](C)C(=O)NC(C)(C)C(=O)N[C@@H](C)C(=O)N[C@@H](CCC(N)=O)C(=O)NC(C)(C)C(=O)N[C@H](C(=O)NC(C)(C)C(=O)NCC(=O)N[C@@H](CC(C)C)C(=O)NC(C)(C)C(=O)N1CCC[C@H]1C(=O)N[C@H](C(=O)NC(C)(C)C(=O)NC(C)(C)C(=O)N[C@@H](CCC(N)=O)C(=O)N[C@@H](CCC(N)=O)C(=O)N[C@H](CO)CC1CCCCC1)C(C)C)C(C)C`, for which the growth was 29.3% [5 µM].

As to `Cc1nn(-c2ccc(Cl)cc2)c(C)c1N=Nc1ccc2oc(=O)ccc2c1`, the growth was 62.1%. In the case of `O=C(NCCNc1cc(-c2cn(-c3ccccc3)nc2-c2cccc(O)c2)ccn1)Nc1ccc(Cl)c(C(F)(F)F)c1`, the growth is 40.2%. For `CN(c1ccc(Br)cc1)S(=O)(=O)c1ccc(-c2cnc(C3CC3)o2)cc1` the value was 1.56% (active). Take `CC(C)C[C@H]1C(=O)O[C@H](C(C)C)C(=O)N(C)[C@@H](C(C)C)C(=O)O[C@H](C(C)C)C(=O)N(C)[C@@H](C(C)C)C(=O)O[C@H](C(C)C)C(=O)N1C`: the growth was 22.3%. For `CCCC(=O)NC(c1cccnc1)c1cc(Cl)c2cccnc2c1O` (centres undefined), the growth is 38%. Take `Nc1nc(-c2cccc([N+](=O)[O-])c2)c(N=Nc2ccccc2[N+](=O)[O-])s1`: the growth was -73.3% (active). `C/C(=N\NC(=O)CSc1nc2sc3c(c2c(=O)n1-c1ccccc1)CCC(C)C3)c1ccc(Cl)cc1` (centres undefined): the growth was 18.5%. Turning to `C#C[C@]1(O)CC[C@H]2[C@@H]3CC=C4c5sc(Nc6nc(C)cc(OC)n6)nc5CC[C@]4(C)[C@H]3CC[C@@]21C`, the growth was -14.8% (active). `CN1CCN(c2ccc(NC(=O)Nc3ccc4c(ccn4-c4cccc(C(N)=O)n4)c3)cc2C(F)(F)F)CC1`: the growth is 6.11% (active). As for `COc1ccc(NS(=O)(=O)c2ccc(-c3cnc(C4CC4)o3)cc2)cc1Cl`, the growth is 13.3%. As for `CC1OC(O[C@@H]2C(O)C(CO)OC(O[C@H]3COC(O[C@H]4CC[C@]5(C)[C@H]6CC[C@]78OC[C@@]9(CC[C@](C)(C=O)C[C@H]97)[C@H](O)C[C@@]8(C)[C@]6(C)CC[C@H]5C4(C)C)[C@@H](OC4OC(CO)[C@@H](O)[C@@H](O)[C@@H]4O)[C@@H]3O)[C@H]2OC2OC[C@@H](O)[C@@H](O)[C@@H]2O)[C@@H](O)[C@@H](O)[C@H]1O` (some centres undefined), the growth was 1.77% (active). In the case of `COc1ccc(-c2ccc3c4c(cccc24)C(=O)N(N2C(=O)c4cccc5cccc(c45)C2=O)C3=O)cc1`, the growth is 95.7%.

Take `N#Cc1c(NC(=O)c2ccc(F)c(Cl)c2)sc2c1CCC(=O)C2`: the growth was -56.2% (active). For the compound `Nc1ccc(-c2nnc(SCc3ccc(O)c4ncccc34)o2)cc1`, the growth was -14.1% (active).

Turning to `IP(CCCCCCCCCCSc1n(Cc2ccc3ccccc3c2)c(-c2ccccc2)c(-c2ccccc2)[n+]1Cc1ccc2ccccc2c1)(c1ccccc1)(c1ccccc1)c1ccccc1`, the growth was -66.7% (active). As to `Cc1cc(Cl)cc(NS(=O)(=O)c2ccc(-c3cnc(C4CC4)o3)cc2)c1`, the growth is 6.15% (active).

Take `COc1cc(/C=N/n2cnc3oc(-c4ccccc4)cc3c2=N)cc(CN2CCCCC2)c1O`: the growth is -87.9% (active). For `CCOC(=O)c1c(NC(=O)c2ccc(C(C)(C)C)cc2)sc2cc(OCCN3CCCCC3)ccc12`, the growth was 82.1%. For the compound `NS(=O)(=O)Oc1ccc2nc(Nc3ccc(F)c(F)c3)ccc2c1`, the growth is 89.9%.

Turning to `CC(=O)c1sc(Nc2cccc(Nc3nc(C)c(C)s3)c2)nc1C`, the growth is 72.2%. For the compound `CCCCCCNC(=O)Oc1ccc(/C(=C(\C)c2ccc(OC)cc2)c2ccc(OCCN(C)C)cc2)cc1`, the growth was 45.3%.

In the case of `Cc1cccc(NC(c2cc3cccc4ccc5cccc2c5c43)c2nnnn2C(C)(C)C)c1C` (centres undefined), the growth is 86.5%.

Turning to `CCOC(=O)c1c(NCC(=O)Nc2cccc([N+](=O)[O-])c2)sc2c1CCCC2`, the growth is -55.6% (active). To `O=c1oc2ccc(-c3ccc(F)cc3F)cc2c(=O)n1-c1ccc(F)c(F)c1` belongs 11.9%.

For `Brc1cccc(/C=N/Nc2nc(N/N=C/c3cccc(Br)c3)nc(N3CCOCC3)n2)c1`, the growth is 56.4%.

In the case of `N#C/C(=C\c1ccc2ccccc2c1)C(=O)Nc1sc2c(c1C#N)CCC2`, the growth was 102%.
